Laboratory results as given in PubChem BioAssay.
A number with no mark means an inactive call. Inconclusive results are not listed. Active and inactive are the calls of the source. Unless noted, how the calls were made is not given here.

What was measured:
[1] = compounds altering Cy5-DNA-NS3h complex signal – biochemical, LOPAC1280, artefact control for HCV NS3 helicase inhibitor project (AID 687037); conditions: Cy5-DNA-NS3h complex fluorescence interference counterscreen
[2] = blockers of cellular phospholipid synthesis – cell-based, LOPAC library, screen 4, primary screen (AID 1347384); conditions: animal cells, phospholipid biosynthesis inhibition screen; at 10 µM
[3] = tested on: Aerobactin synthetase IucA (Klebsiella pneumoniae); experiment: inhibition of K. pneumoniae IucA enzyme – biochemical, Tocris library, absorbance (AID 1345561); conditions: purified IucA enzyme assay, absorbance (OD) read-out; active compounds read low; concentration not given here;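 further: 100% = enzyme without compound and 0% = no enzyme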
[4] = viability loss in pontine glioma line – cell-based, SU-DIPG-XVII, MIPE5.0, CellTiter-Glo, qHTS, dose response (AID 1347060; cut-off not given, nearly all actives have AC50 up to about 26 µM;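 on AC50: cells exposed to compound for 48 hours before viability readout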); conditions: CellTiter-Glo ATP luminescence
[5] = viability loss in pontine glioma line – cell-based, SU-DIPG-XIII, MIPE5.0, CellTiter-Glo, qHTS, dose response (AID 1347064; cut-off not given, nearly all actives have AC50 up to about 23 µM); conditions: CellTiter-Glo ATP luminescence
[6] = viability loss in pontine glioma line – cell-based, SU-DIPG-XXV, MIPE5.0, CellTiter-Glo, qHTS, dose response (AID 1347065; cut-off not given, nearly all actives have AC50 up to about 26 µM;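 further: cells exposed to compound for 48 hours before ATP readout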); conditions: CellTiter-Glo ATP luminescence
[7] = growth inhibition of DIPG cells – cell-based, MIPE4.0 library, CellTiter-Glo luminescence, qHTS (AID 1347066; cut-off not given, nearly all actives have AC50 up to about 30 µM;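 further: cells exposed to compound for 48 hours before readout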); conditions: SU-DIPG-VI viability, CellTiter-Glo ATP luminescence
[8] = growth inhibition of DIPG cells – cell-based, MIPE5.0 library, qHTS (AID 1347068; cut-off not given, nearly all actives have IC50 up to about 30 µM;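 on IC50: cells exposed to compound for 48 hours before viability readout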); conditions: SU-DIPG-XXV viability
[9] = target: ATP-dependent translocase ABCB1 (Homo sapiens) (UniProt P08183); experiment: P-glycoprotein substrate transport blockade – cell-based (AID 377; in the data active means fluorescence slope change above about 50%); conditions: MDR1-expressing cells, fluorescent substrate accumulation slope; active compounds read high; concentration not given here
[10] = viability loss in pontine glioma line – cell-based, SU-DIPG-XIII, MIPE4.0, CellTiter-Glo, qHTS, dose response (AID 1347061; cut-off not given, nearly all actives have AC50 up to about 37 µM;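 further: cells exposed to compound for 48 hours before readout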); conditions: CellTiter-Glo ATP luminescence
[11] = viability loss in pontine glioma line – cell-based, JHH-DIPG-1, MIPE4.0, CellTiter-Glo, qHTS, dose response (AID 1347062; cut-off not given, nearly all actives have AC50 up to about 27 µM;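 on AC50: cells exposed to compound for two days before readout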); conditions: JHH-DIPG-1 viability, CellTiter-Glo ATP luminescence
[12] = viability loss in pontine glioma line – cell-based, SU-DIPG-IV, MIPE4.0, CellTiter-Glo, qHTS, dose response (AID 1347063; cut-off not given, nearly all actives have AC50 up to about 30 µM;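 further: compound exposure lasted 48 hours before the viability readout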); conditions: CellTiter-Glo ATP luminescence
[13] = target: Mitogen-activated protein kinase 7 (Homo sapiens) (UniProt Q13164); experiment: Gal4-ERK5 driven luciferase induction – cell-based, HTS, primary screen (AID 1508626;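 active means luciferase signal above three times the same-plate solvent-only control wells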;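 further: luciferase driven by Gal4-ERK5 fusion binding five Gal4 sites before minimal TATA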); conditions: HeLa Gal4-ERK5 transactivation, 18 h, at 5 µM, active compounds read high
[14] = JHH-DIPG-1 glioma cell viability, MIPE5.0 library, CellTiter-Glo luminescence, qHTS (AID 1347067; cut-off not given, nearly all actives have AC50 up to about 26 µM;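 further: cells exposed to compound for 48 hours before readout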); conditions: JHH-DIPG-1 glioma viability, CellTiter-Glo ATP luminescence
[15] = tested on: Aerobactin synthetase IucA (Klebsiella pneumoniae hvKP1); experiment: IucA enzyme inhibition, primary screen, biochemical, Spectrum library (AID 1346200); conditions: malachite green pyrophosphate, A620, at 8 µM, active compounds read low;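 further: 100% = wells without compound and 0% = wells lacking enzyme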
[16] = signal quenchers or enhancers, Cy5 substrate/SSB – biochemical, NIH Clinical Collection, E. coli SSB, artefact control for HCV NS3 helicase inhibitor project (AID 743268); conditions: Cy5-oligo bound E. coli SSB, fluorescence interference
[17] = tested on: Hepatitis C virus NS3 helicase; experiment: blockers of NS3h binding to DNA – biochemical, fluorescence polarization, NIH Clinical Collection, primary screen (AID 743270); conditions: NS3 helicase binding to Cy5-dT15 DNA, active compounds read high, concentration not given here
[18] = target: Single-stranded DNA-binding protein (Escherichia coli (strain K12)) (UniProt P0AGE0); experiment: SSB-ssDNA binding inhibitors – biochemical, fluorescence polarization, NIH Clinical Collection, counter-screen for HCV NS3 helicase inhibitor project (AID 743271; in the data active means inhibition above about 28%); conditions: E. coli SSB-DNA binding, active compounds read high, concentration not given here
[19] = compounds distorting NS3 helicase fluorescence signal – biochemical, NIH Clinical Collection, artefact control for HCV NS3 helicase inhibitor project (AID 743272); conditions: fluorescence interference counterscreen, HCV NS3 helicase assay; active compounds read low;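 further: HCV NS3 helicase with a Cy5 labelled single stranded DNA probe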

ATP-dependent translocase ABCB1 (Homo sapiens), sequence (P08183 whole entry, looked up): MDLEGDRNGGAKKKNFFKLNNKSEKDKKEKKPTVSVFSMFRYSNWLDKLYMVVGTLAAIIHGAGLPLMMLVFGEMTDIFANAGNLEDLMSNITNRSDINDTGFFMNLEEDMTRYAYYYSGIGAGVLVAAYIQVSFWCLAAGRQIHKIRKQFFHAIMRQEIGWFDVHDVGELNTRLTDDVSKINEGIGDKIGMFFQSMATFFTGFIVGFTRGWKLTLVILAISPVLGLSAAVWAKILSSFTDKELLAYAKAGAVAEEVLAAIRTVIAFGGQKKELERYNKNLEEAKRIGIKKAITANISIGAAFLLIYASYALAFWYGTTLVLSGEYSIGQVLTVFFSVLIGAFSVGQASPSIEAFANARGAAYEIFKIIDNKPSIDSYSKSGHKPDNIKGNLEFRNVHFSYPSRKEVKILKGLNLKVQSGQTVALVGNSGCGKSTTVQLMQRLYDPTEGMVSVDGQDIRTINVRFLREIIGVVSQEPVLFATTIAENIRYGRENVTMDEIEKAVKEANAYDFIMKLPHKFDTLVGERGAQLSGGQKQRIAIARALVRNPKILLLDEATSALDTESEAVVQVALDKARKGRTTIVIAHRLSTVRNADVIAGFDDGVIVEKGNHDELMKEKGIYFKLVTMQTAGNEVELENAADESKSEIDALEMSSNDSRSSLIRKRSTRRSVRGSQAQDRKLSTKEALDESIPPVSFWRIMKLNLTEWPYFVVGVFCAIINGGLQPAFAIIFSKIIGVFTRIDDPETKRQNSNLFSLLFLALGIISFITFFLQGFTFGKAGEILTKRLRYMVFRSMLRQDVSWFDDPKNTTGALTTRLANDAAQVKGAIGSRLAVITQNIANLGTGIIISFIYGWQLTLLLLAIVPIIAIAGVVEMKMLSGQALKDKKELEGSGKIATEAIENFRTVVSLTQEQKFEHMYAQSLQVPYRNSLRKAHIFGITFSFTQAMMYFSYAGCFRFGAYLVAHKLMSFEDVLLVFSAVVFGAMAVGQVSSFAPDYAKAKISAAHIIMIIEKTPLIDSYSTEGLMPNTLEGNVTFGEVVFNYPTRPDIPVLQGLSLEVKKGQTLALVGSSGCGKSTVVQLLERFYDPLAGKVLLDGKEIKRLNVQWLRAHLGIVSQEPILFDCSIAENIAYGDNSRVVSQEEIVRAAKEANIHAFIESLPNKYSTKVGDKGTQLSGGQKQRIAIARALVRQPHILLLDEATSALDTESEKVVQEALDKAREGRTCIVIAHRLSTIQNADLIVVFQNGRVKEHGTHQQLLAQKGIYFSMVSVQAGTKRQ
Mitogen-activated protein kinase 7 (Homo sapiens), sequence (Q13164 whole entry, looked up, the tested form may be a part): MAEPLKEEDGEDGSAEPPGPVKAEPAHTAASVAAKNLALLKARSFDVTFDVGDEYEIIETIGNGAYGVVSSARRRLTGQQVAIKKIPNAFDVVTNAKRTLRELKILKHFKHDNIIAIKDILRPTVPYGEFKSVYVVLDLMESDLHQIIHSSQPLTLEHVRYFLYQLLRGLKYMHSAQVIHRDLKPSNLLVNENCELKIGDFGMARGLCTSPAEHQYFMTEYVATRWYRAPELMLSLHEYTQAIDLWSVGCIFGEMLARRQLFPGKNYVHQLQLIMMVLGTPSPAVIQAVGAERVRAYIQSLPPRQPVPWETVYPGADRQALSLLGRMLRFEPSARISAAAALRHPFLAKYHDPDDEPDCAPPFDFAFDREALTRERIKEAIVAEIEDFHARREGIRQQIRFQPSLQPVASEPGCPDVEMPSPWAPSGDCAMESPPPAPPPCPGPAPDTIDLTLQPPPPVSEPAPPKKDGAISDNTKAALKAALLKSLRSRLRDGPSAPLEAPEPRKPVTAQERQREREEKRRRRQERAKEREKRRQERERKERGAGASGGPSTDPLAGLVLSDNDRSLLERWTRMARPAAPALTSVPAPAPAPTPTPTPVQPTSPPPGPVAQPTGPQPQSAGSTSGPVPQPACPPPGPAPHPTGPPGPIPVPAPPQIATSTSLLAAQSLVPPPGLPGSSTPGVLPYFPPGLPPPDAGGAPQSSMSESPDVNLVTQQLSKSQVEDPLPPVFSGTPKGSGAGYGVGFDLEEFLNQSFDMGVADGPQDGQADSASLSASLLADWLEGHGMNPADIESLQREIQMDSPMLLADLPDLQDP

## Cc1ccc(S(=O)(=O)N[C@@H](CCCCN)C(=O)CCl)cc1
[1]
  fluorescence ratio (interference): 1
[2]
  outcome: inactive

## Clc1cccc(SC2CCNCC2)n1
[3]
  remaining activity: 108%

## O=C1NCN(c2ccccc2)C12CCN(CC1COc3ccccc3O1)CC2 (stereo not given)
[1]
  fluorescence ratio (interference): 0.9
[3]
  remaining activity: 104%

## Cn1c(CCCC(=O)O)nc2cc(N(CCCl)CCCl)ccc21
[1]
  fluorescence ratio (interference): 1
[4]
  AC50: 20.9 µM (active)
[5]
  outcome: inactive
[6]
  outcome: inactive
[7]
  outcome: inactive
[8]
  outcome: inactive
[2]
  outcome: inactive

## NCC1(CC(=O)O)CCCCC1
[9]
  fluorescence slope change: 23.2%
[1]
  fluorescence ratio (interference): 1
[4]
  outcome: inactive
[10]
  outcome: inactive
[11]
  outcome: inactive
[12]
  outcome: inactive
[5]
  outcome: inactive
[6]
  outcome: inactive
[7]
  outcome: inactive
[8]
  outcome: inactive
[2]
  outcome: inactive
[13]
  luciferase signal: 76 AU

## Cc1cccc(C)c1NC(=O)CN1CCCC1=O
[1]
  fluorescence ratio (interference): 1
[10]
  outcome: inactive
[11]
  outcome: inactive
[12]
  outcome: inactive
[5]
  outcome: inactive
[6]
  outcome: inactive
[14]
  outcome: inactive
[8]
  outcome: inactive
[2]
  outcome: inactive

## O=C(O)c1ccc2[nH]cc(CCCCN3CC=C(c4ccccc4)CC3)c2c1
[3]
  remaining activity: 115%

## CCCC[N+]1(C)[C@@H]2CC(OC(=O)[C@H](CO)c3ccccc3)C[C@H]1[C@@H]1O[C@@H]12 (stereo not given in full)
[4]
  outcome: inactive
[10]
  outcome: inactive
[11]
  outcome: inactive
[12]
  outcome: inactive
[5]
  outcome: inactive
[6]
  outcome: inactive
[7]
  outcome: inactive
[14]
  outcome: inactive
[8]
  outcome: inactive

## C#C[C@]1(O)C=C[C@H]2[C@@H]3CCC4=CC(=O)CC[C@@H]4[C@H]3CC[C@@]21CC
[4]
  outcome: inactive
[10]
  outcome: inactive
[11]
  outcome: inactive
[12]
  outcome: inactive
[5]
  outcome: inactive
[6]
  outcome: inactive
[7]
  outcome: inactive
[14]
  outcome: inactive

## CC(C)NCC(O)c1ccc(N)c(C#N)c1 (stereo not given)
[3]
  remaining activity: 122%

## COc1ccc(C(=O)c2c(C)n(CCN3CCOCC3)c3ccccc23)cc1
[10]
  outcome: inactive
[11]
  outcome: inactive
[12]
  outcome: inactive
[7]
  outcome: inactive
[14]
  AC50: 16.6 µM (active)

## Cc1ncsc1CCCl
[1]
  fluorescence ratio (interference): 1
[3]
  remaining activity: 110%
[2]
  outcome: inactive

## CCCCC/C=C\C/C=C\C/C=C\C/C=C\CCCC(=O)NCC(=O)O
[1]
  fluorescence ratio (interference): 1

## COc1ccc(CN2CCNCC2)c(OC)c1OC
[9]
  fluorescence slope change: 2.5%

## FC(F)(F)c1cccc(C2=CCN(CCc3ccc4ccccc4c3)CC2)c1
[3]
  remaining activity: 94.1%

## CC(C)(C)OC(=O)c1ncn2c1[C@@H]1CCCN1C(=O)c1c(Br)cccc1-2
[3]
  remaining activity: 103%

## O=C(NC(=O)c1c(F)cccc1F)Nc1cc(Cl)c(OC(F)(F)C(F)C(F)(F)F)cc1Cl (stereo not given)
[15]
  activity remaining: 94.5%

## CC[N+](CC)(CC)CC
[1]
  fluorescence ratio (interference): 1

## C=CCN1C[C@H](C)N([C@H](c2ccc(C(=O)N(CC)CC)cc2)c2cccc(OC)c2)C[C@H]1C
[3]
  remaining activity: 118%

## CCOC(=O)CC(SP(=S)(OC)OC)C(=O)OCC (stereo not given)
[13]
  luciferase signal: 52 AU

## CCCCc1ccc(C(=O)O)nc1
[1]
  fluorescence ratio (interference): 1.1
[2]
  outcome: inactive

## CC(=O)[C@H]1CC[C@H]2[C@@H]3CC[C@H]4C[C@H](O)CC[C@]4(C)[C@H]3C(=O)C[C@]12C
[1]
  fluorescence ratio (interference): 1
[2]
  outcome: inactive

## COP(=O)(OC)OC=C(Cl)Cl
[13]
  luciferase signal: 84 AU

## N#CC(C#N)=Cc1ccc(O)c(O)c1
[1]
  fluorescence ratio (interference): 1
[3]
  remaining activity: 122%
[2]
  outcome: inactive

## CCCN1CCC[C@@H]2Cc3nc(N)ncc3C[C@H]21
[1]
  fluorescence ratio (interference): 1
[2]
  outcome: inactive

## Cc1nnc2n1-c1sc(CCC(=O)N3CCOCC3)cc1C(c1ccccc1Cl)=NC2
[3]
  remaining activity: 108%

## C[C@]12CC[C@H](O)CC1=CC[C@@H]1[C@@H]2CC[C@]2(C)C(=O)CC[C@@H]12
[16]
  fluorescence ratio: 0.94
[17]
  inhibition: 0.66%
[18]
  inhibition: -2.76%
[19]
  fluorescence ratio: 0.97
[4]
  outcome: inactive
[10]
  outcome: inactive
[11]
  outcome: inactive
[12]
  outcome: inactive
[5]
  outcome: inactive
[6]
  outcome: inactive
[7]
  outcome: inactive
[14]
  outcome: inactive
[8]
  outcome: inactive
[13]
  luciferase signal: 48 AU

## COC[C@@H](NC(C)=O)C(=O)NCc1ccccc1
[4]
  outcome: inactive
[11]
  outcome: inactive
[5]
  outcome: inactive
[6]
  outcome: inactive
[7]
  outcome: inactive
[14]
  outcome: inactive
[8]
  outcome: inactive

## Fc1ccc(C(OCCN2CCN(CCCc3ccccc3)CC2)c2ccc(F)cc2)cc1
[9]
  fluorescence slope change: 119% (active)
[1]
  fluorescence ratio (interference): 1
[3]
  remaining activity: 118%
[4]
  AC50: 14.8 µM (active)
[10]
  AC50: 20.9 µM (active)
[11]
  AC50: 14.8 µM (active)
[12]
  AC50: 13.2 µM (active)
[6]
  AC50: 8.33 µM (active)
[7]
  AC50: 16.6 µM (active)
[14]
  AC50: 18.6 µM (active)
[8]
  IC50: 16.6 µM (active)
[2]
  outcome: inactive

## COc1ccc2c(c1OC)CN1CCc3cc4c(cc3C1C2)OCO4 (stereo not given)
[9]
  fluorescence slope change: 24.8%
[10]
  outcome: inactive
[11]
  AC50: 14.8 µM (active)
[12]
  AC50: 16.6 µM (active)
[7]
  outcome: inactive

## OC(c1ccccc1)(c1ccccc1)C1CCNCC1
[9]
  fluorescence slope change: 93.1% (active)

## O=C(CCCN1CCC(n2c(=O)[nH]c3ccccc32)CC1)c1ccc(F)cc1
[9]
  fluorescence slope change: 57.5% (active)

## [N-]=[N+]=CC(=O)OC[C@H](N)C(=O)O
[13]
  luciferase signal: 40 AU
